Drawing on ChEMBL document CHEMBL1961873, “Compounds: GSK PKIS; Assays: Nanosyn kinase panel” (2012), this text covers inhibition for 8 compounds.

The target of assay [1] is Rho-associated protein kinase 1 (Homo sapiens) (UniProt Q13464). The following applies: at 1 µM.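 Note: reported values are mean percent inhibition of ROCK1.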
The target in assay [2] is Rho-associated protein kinase 2 (Homo sapiens) (UniProt O75116). The following applies: at 0.1 µM.
Assay [3] has the same target. The following applies: at 1 µM.
Assay [4] addresses Ribosomal protein S6 kinase alpha-1 (Homo sapiens) (UniProt Q15418). The following applies: at 0.1 µM.
For assay [5] the target is unchanged. The following applies: at 1 µM.
Assay [6] concerns the target Ribosomal protein S6 kinase alpha-3 (Homo sapiens) (UniProt P51812). The following applies: at 0.1 µM.
Assay [7] has the same target. The following applies: at 1 µM.
For assay [8], the target named is Ribosomal protein S6 kinase alpha-2 (Homo sapiens) (UniProt Q15349). The following applies: at 0.1 µM.
For assay [9] the target is unchanged. The following applies: at 1 µM.
Assay [10] addresses Ribosomal protein S6 kinase alpha-6 (Homo sapiens) (UniProt Q9UK32). The following applies: at 0.1 µM.
For assay [11] the target is unchanged. The following applies: at 1 µM.
The target in assay [12] is T1, Serine/threonine-protein kinase Sgk1 (Homo sapiens) (UniProt O00141).
T1 sequence (whole entry): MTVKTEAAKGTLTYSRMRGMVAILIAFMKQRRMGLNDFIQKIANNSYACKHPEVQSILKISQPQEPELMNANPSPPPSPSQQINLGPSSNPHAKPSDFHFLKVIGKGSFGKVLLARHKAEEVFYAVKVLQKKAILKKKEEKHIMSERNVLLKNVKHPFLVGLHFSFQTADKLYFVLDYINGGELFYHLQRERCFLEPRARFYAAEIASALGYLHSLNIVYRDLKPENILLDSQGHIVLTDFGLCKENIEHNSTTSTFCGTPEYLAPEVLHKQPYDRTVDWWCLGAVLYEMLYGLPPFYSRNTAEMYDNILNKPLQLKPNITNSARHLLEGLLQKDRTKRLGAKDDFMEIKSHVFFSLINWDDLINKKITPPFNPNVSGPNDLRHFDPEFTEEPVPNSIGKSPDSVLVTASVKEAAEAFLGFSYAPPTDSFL
The following applies: at 0.1 µM.

Assay [13] has as its target T1, Serine/threonine-protein kinase Sgk1 (Homo sapiens). The following applies: at 1 µM.
Assay [14] addresses T2, Serine/threonine-protein kinase Sgk2 (Homo sapiens) (UniProt Q9HBY8).
T2 sequence (whole entry): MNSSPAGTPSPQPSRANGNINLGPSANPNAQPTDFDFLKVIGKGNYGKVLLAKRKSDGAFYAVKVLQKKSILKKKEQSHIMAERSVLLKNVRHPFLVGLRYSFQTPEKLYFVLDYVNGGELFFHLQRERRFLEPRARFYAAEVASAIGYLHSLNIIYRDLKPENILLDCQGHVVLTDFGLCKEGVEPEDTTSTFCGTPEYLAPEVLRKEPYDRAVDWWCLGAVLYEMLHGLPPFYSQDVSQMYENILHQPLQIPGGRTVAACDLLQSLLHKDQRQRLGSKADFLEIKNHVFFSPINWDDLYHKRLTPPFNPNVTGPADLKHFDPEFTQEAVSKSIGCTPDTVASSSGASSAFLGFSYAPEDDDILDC
The following applies: at 0.1 µM.

In assay [15] the target is T2, Serine/threonine-protein kinase Sgk2 (Homo sapiens). The following applies: at 1 µM.
The target in assay [16] is T3, Serine/threonine-protein kinase Sgk3 (Homo sapiens) (UniProt Q96BR1).
T3 sequence (whole entry): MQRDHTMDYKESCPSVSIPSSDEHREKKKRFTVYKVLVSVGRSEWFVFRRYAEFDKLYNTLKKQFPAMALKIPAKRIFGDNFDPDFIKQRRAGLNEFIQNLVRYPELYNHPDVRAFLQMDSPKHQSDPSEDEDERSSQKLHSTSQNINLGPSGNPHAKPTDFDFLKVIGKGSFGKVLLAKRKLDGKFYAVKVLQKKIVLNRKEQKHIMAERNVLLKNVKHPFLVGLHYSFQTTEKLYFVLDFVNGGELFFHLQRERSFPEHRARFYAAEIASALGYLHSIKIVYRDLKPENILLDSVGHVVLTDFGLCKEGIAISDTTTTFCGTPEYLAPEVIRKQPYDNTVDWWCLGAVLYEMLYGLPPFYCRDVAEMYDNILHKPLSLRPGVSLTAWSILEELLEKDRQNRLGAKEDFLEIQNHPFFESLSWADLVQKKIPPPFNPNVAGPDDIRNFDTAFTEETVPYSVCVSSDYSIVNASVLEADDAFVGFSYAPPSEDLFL
The following applies: at 0.1 µM.

The target of assay [17] is T3, Serine/threonine-protein kinase Sgk3 (Homo sapiens). The following applies: at 1 µM.
For assay [18], the target named is 5'-AMP-activated protein kinase catalytic subunit alpha-1 (Homo sapiens) (UniProt Q13131). The following applies: at 0.1 µM.
The target is the same in assay [19]. The following applies: at 1 µM.
Assay [20] concerns the target 5'-AMP-activated protein kinase catalytic subunit alpha-2 (Homo sapiens) (UniProt P54646). The following applies: at 0.1 µM.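 Note: mean inhibition measured on the AMPK complex of alpha2, beta1 and gamma1 subunits.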

Structures are written as SMILES.

Rho-associated protein kinase 2 (Homo sapiens), sequence (O75116 whole entry, looked up): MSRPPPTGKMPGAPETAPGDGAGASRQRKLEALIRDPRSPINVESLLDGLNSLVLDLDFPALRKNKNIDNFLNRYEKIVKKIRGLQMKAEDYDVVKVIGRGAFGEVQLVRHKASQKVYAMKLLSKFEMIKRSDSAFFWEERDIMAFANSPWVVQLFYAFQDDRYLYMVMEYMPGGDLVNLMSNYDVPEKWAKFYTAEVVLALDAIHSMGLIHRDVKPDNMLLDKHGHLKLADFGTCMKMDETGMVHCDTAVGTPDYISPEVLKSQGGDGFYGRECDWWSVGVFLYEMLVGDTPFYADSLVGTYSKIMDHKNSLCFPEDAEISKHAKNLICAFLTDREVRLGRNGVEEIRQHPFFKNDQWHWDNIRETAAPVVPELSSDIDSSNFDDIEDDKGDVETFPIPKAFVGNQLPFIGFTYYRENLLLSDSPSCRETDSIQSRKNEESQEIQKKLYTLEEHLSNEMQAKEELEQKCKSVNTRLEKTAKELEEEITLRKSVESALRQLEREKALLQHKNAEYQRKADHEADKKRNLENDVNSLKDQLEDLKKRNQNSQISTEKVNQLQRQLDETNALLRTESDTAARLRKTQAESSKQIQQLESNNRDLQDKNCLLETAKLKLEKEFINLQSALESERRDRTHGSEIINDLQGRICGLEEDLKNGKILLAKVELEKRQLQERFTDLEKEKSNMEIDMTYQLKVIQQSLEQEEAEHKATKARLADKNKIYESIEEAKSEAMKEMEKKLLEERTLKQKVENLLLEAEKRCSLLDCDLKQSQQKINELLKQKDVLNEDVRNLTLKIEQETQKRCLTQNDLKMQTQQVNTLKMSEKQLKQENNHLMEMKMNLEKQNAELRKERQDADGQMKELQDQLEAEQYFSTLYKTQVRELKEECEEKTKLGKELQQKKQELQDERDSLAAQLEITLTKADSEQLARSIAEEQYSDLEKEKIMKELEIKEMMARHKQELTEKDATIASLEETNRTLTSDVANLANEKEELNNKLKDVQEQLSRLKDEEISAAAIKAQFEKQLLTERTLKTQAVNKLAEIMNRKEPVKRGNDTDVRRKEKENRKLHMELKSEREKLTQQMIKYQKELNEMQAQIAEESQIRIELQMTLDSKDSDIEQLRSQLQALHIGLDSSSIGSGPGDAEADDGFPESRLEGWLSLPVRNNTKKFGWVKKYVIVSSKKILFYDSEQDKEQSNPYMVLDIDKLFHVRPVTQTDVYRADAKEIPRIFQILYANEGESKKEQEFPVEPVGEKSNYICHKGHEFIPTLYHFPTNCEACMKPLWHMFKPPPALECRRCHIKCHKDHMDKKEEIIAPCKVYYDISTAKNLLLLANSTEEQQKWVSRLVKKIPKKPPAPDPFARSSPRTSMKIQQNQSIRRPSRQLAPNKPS
Ribosomal protein S6 kinase alpha-2 (Homo sapiens), sequence (Q15349 whole entry): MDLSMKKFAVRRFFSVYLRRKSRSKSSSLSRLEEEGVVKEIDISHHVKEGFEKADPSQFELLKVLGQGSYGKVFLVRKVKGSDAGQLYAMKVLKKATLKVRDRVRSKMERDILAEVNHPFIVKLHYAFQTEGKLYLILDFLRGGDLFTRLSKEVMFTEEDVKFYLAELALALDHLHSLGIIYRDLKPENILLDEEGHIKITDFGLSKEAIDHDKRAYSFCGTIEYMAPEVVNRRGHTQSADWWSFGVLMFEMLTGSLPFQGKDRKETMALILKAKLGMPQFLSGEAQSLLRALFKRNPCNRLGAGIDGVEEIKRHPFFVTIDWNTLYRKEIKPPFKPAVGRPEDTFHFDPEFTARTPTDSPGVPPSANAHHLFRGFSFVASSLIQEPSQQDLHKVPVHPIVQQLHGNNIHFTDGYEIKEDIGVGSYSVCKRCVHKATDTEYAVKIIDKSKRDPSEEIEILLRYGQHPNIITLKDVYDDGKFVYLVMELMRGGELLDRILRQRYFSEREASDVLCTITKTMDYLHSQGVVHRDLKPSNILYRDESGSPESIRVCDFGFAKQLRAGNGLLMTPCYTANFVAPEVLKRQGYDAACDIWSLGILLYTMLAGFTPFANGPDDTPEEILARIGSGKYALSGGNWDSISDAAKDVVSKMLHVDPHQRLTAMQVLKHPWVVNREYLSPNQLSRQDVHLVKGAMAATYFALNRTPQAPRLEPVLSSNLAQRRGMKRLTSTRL
Ribosomal protein S6 kinase alpha-3 (Homo sapiens), sequence (P51812 whole entry): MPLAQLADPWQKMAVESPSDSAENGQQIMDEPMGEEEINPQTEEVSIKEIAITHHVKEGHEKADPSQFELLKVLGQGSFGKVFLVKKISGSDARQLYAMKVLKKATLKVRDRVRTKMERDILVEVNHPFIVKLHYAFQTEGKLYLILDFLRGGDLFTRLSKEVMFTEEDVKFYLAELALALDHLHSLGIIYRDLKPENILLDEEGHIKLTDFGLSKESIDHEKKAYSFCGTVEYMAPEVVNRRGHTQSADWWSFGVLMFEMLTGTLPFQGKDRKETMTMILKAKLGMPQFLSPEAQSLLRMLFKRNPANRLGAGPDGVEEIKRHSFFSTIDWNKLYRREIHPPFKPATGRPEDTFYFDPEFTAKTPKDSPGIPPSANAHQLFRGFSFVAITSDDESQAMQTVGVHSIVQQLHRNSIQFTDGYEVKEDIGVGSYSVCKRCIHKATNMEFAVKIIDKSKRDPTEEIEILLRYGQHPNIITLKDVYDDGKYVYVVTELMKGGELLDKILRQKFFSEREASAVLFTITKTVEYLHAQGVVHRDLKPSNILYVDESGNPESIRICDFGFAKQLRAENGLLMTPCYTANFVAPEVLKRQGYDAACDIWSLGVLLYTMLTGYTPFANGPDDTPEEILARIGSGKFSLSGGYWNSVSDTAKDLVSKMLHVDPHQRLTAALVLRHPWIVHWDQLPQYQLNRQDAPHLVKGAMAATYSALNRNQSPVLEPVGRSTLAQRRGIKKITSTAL
Ribosomal protein S6 kinase alpha-1 (Homo sapiens), sequence (Q15418 whole entry): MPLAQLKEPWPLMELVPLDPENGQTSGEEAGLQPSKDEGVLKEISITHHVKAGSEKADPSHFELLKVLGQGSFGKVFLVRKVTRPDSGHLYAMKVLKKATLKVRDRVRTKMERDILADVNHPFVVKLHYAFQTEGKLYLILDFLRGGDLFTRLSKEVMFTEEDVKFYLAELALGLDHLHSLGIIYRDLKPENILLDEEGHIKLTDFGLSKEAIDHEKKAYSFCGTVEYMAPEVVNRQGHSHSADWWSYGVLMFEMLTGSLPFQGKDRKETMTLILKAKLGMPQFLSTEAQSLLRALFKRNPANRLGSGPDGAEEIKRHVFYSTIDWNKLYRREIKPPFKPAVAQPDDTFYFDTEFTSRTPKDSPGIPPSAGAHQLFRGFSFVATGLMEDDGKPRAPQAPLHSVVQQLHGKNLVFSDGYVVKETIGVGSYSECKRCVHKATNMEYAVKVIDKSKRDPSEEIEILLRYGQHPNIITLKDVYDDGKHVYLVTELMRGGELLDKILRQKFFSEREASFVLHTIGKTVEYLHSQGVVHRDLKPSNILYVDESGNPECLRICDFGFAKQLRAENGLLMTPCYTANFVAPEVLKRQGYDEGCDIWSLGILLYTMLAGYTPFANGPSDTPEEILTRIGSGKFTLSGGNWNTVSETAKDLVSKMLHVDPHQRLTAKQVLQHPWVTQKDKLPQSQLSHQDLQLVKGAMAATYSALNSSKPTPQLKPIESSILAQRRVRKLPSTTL
Rho-associated protein kinase 1 (Homo sapiens), sequence (Q13464 2-1354 limits assumed): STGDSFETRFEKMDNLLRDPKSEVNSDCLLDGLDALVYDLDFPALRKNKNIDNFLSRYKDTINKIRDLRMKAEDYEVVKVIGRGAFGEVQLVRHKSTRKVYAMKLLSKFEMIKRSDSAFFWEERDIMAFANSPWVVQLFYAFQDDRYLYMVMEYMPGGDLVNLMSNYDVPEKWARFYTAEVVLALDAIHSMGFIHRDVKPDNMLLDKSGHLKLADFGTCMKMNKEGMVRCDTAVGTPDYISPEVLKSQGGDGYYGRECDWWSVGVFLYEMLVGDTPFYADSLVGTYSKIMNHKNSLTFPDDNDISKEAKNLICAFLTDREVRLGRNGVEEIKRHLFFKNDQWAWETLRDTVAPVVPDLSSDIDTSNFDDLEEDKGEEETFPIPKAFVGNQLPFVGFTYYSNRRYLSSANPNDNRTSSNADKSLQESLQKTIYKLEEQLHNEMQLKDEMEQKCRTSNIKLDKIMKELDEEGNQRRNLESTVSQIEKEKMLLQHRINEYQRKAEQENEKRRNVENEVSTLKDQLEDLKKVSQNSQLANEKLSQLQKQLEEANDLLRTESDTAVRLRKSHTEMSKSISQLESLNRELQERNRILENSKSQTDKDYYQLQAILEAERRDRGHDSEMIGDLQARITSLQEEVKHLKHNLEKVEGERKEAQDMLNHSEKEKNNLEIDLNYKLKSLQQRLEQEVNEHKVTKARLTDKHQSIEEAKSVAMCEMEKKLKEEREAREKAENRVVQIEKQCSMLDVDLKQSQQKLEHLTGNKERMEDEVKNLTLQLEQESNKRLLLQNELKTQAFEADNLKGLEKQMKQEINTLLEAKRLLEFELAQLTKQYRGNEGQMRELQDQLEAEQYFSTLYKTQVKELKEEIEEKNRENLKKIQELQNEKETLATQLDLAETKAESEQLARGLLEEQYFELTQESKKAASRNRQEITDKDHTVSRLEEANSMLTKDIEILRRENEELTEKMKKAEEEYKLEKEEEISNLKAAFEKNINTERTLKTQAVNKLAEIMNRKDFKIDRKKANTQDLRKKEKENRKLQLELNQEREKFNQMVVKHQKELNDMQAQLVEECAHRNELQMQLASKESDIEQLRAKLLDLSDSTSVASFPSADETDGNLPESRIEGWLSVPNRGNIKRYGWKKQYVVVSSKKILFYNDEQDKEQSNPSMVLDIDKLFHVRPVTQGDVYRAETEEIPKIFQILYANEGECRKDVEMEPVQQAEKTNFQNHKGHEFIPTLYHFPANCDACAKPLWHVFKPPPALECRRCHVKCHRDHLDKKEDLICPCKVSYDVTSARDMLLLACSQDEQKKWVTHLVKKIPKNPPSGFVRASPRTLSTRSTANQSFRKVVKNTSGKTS

In general, inhibition refers to the drop in the measured response relative to a control, in per cent. `O=C1Nc2ccccc2/C1=C/Nc1ccc(-n2cncn2)cc1`: the inhibition in assay [1] is 1.71%; in assay [2], 3.63%; in [3] it was 7.17%; in assay [4], 2.06%; in [5], 10.9%; in assay [6], 2.37%. For the same compound, the inhibition in assay [7] amounted to 8.64%; in [8], 3.38%; in [9] it was 14.2%; in [10], 3.31%; in assay [11] it was 11.4%; in assay [12] it was 5.81%. Also, the inhibition in assay [13] was determined as 29.2%; in assay [14], 3.56%; in assay [15], 10.9%; in [16], 4.57%; in [17], 8.06%; in assay [18], 5.93%. In addition, the inhibition was 19.3% in [19] and 3.9% in assay [20].
With `O=C1NC(=O)C(c2cccc(Cl)c2)=C1Nc1ccc(Cl)c(C(=O)O)c1`, the inhibition in assay [1] came out at 0.78%; in assay [2], 1.95%; in assay [3] it was 4.98%; in assay [4] it was 1.51%; in [5] it was 2.92%; in assay [6] it was 1.25%. Further, the inhibition in [7] turned out to be 1.6%; in assay [8], 1.79%; in assay [9], 1.6%; in [10] it was 1.24%; in assay [11] it was 3.09%; in [12], 3.35%. In addition, the inhibition in assay [13] stood at 8.21%; in [14], 0.84%; in assay [15], 3.07%; in [16], 2.77%; in assay [17], 4.64%; in assay [18], 3.69%. In addition, the inhibition in assay [19] was 3.89%; in assay [20], -0.69%.
As for `c1ccc(Oc2ccc(Nc3ncc(-c4ccccc4)o3)cc2)cc1`, the inhibition amounted to 4.29% in assay [1]; 4.32% in assay [2]; 4.11% in [3]; 1.98% in assay [4]; 3.12% in assay [5]; 0.81% in assay [6]. The inhibition in assay [7] came to 1.91%; in assay [8], 0.83%; in assay [9], 1.55%; in assay [10], 0.67%; in [11], 0.25%; in [12], 2.19%. For the same compound, the inhibition in assay [13] worked out at 2.9%; in assay [14] it was 6.17%; in [15] it was 2.79%; in [16] it was 3.61%; in assay [17] it was 3.17%; in [18] it was 0.33%. Further, the inhibition in assay [19] is 3.46%; in assay [20], 1.31%.
As for `O=C1Nc2ccc(I)cc2C1=Cc1cc(Br)c(O)c(Br)c1`, the inhibition worked out at 2.32% in assay [1]; 2.42% in assay [2]; 4.03% in assay [3]; 0.5% in assay [4]; 2.27% in assay [5]; 1.27% in assay [6]. In addition, the inhibition worked out at 1.7% in assay [7]; 2.5% in assay [8]; 3.82% in assay [9]; 1.37% in assay [10]; 3.84% in assay [11]; 0.41% in assay [12]. For the same compound, the inhibition in assay [13] was found to be 2.04%; in [14], 1.05%; in assay [15] it was 0.89%; in [16], 3.3%; in [17], 1.73%; in assay [18], 1.53%. In addition, the inhibition was 3.41% in assay [19] and 6.97% in assay [20].
`O=C(Nc1n[nH]c2cc(-c3cc(F)ccc3F)ccc12)C1CC1`: the inhibition came out at 2.49% in assay [1]; 1.39% in assay [2]; 2.28% in [3]; 0.64% in assay [4]; 0.86% in [5]; 0.31% in [6]. Moreover, the inhibition in [7] was 1.63%; in [8], 1.04%; in [9] it was 3.43%; in assay [10] it was -0.13%; in assay [11], 2.43%; in [12], 2.46%. The inhibition turned out to be 1.25% in assay [13]; 0.34% in assay [14]; 0.08% in assay [15]; 2.01% in [16]; 0.16% in assay [17]; 2.72% in assay [18]. Further, the values for the inhibition in [19] and in assay [20] were 2.32% and 3.84%, respectively.
Turning to `COc1ccc2cc(-c3c(-c4ccncc4)nc(-c4ccc(S(C)(=O)=O)cc4C)n3C)ccc2c1`, the inhibition was determined as 10.6% in [1]; 10.5% in assay [2]; 12.3% in [3]; 6.01% in [4]; 9.72% in assay [5]; 4.66% in assay [6]. The inhibition stood at 9.83% in assay [7]; 3.42% in [8]; 3.72% in assay [9]; 1.53% in assay [10]; 2.04% in assay [11]; 3.01% in [12]. Also, the inhibition stood at 4.51% in [13]; 5.05% in assay [14]; 4.24% in assay [15]; 2.89% in [16]; 4.29% in [17]; 3.65% in assay [18]. Further, the inhibition was found to be 2.77% in assay [19] and 4.21% in assay [20].
Take `NS(=O)(=O)c1ccc(N/N=C2\C(=O)Nc3ccc(-c4cnco4)cc32)cc1`: the inhibition in assay [1] was 37.6%; in [2] it was 16.3%; in assay [3], 58.3%; in assay [4], -0.32%; in [5], 3.8%; in assay [6], -1%. The inhibition in assay [7] is 2.65%; in [8] it was 1.5%; in [9], 7.28%; in assay [10], 0.03%; in assay [11] it was 5.02%; in assay [12], 1.68%. The inhibition in assay [13] is 10.2%; in assay [14], 1.11%; in assay [15], 3.35%; in assay [16] it was 1.34%; in assay [17], 5.76%; in assay [18], 3.38%. In addition, the inhibition amounted to 15.9% in assay [19] and 5.38% in assay [20].
Consider `COc1ccc2ncn(-c3cc(O[C@H](C)c4ccccc4Cl)c(C(N)=O)s3)c2c1`, for which the inhibition in assay [1] was 2.68%; in assay [2], 1.42%; in assay [3], 2.59%; in [4], -0.02%; in [5] it was 0.44%; in assay [6], -1.13%. For the same compound, the inhibition is -0.23% in assay [7]; 1.47% in assay [8]; 1.88% in assay [9]; 0.03% in assay [10]; 3.6% in assay [11]; 2.42% in assay [12]. Also, the inhibition in assay [13] was 2.1%; in assay [14], 0.49%; in [15], 2.09%; in [16], 3.92%; in assay [17] it was 5.77%; in assay [18], 2.16%. Further, the inhibition was found to be 2.45% in [19] and 2.54% in assay [20].
